This is a sample that favours compounds with a hit; in the whole collection about 3.1% have one here.
Mcl1-Noxa inh – Mcl-1/Noxa interaction inhibition. Q07820. 1.5% of 220,000 active. inhibition, % at 21.7 µM. TR-FRET Mcl-1/Noxa peptide binding, 2 h. AID 1022;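 active = compounds that cut the protein-peptide binding signal by more than 50% relative to plate controls in a single-dose test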;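 also: His-tagged Mcl-1 with rhodamine Noxa BH3 peptide and terbium anti-His antibody; 0% = Mcl-1 plus Noxa peptide wells and 100% = peptide-only wells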
Target sequence (Q07820 whole entry, looked up): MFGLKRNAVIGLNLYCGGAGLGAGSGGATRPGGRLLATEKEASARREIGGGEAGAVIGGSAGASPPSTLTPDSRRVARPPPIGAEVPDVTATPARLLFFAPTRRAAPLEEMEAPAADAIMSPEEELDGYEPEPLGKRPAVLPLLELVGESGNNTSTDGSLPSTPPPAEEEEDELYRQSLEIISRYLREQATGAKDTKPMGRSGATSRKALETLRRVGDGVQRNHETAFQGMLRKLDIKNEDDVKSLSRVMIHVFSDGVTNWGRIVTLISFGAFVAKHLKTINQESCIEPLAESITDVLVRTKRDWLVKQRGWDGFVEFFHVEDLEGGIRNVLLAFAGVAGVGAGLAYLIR
p47phox inh – blocks human p47phox regulatory protein of NADPH oxidases; P14598; p47phox/p22phox peptide binding, fluorescence polarization, 2 h; inhibition, % at 24.7 µM; 0.53% of 220,000 active;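 active = inhibition above about 30%, limit read from the data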;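 also: 0% = p47phox with labelled peptide and 100% = labelled peptide alone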
14-3-3 Bad inh – disrupts binding of bovine 14-3-3 zeta to phospho-Bad peptide | P63103 | AID 781 | inhibition, % at 21.7 µM | 0.71% of 220,000 active | TR-FRET 14-3-3zeta/Dy647-pBad peptide displacement, 1 h;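 active = inhibition above about 70%, limit read from the data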;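 also: 0% = full 14-3-3 plus peptide FRET controls and 100% = background without 14-3-3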
Target sequence (P63103 whole entry, looked up): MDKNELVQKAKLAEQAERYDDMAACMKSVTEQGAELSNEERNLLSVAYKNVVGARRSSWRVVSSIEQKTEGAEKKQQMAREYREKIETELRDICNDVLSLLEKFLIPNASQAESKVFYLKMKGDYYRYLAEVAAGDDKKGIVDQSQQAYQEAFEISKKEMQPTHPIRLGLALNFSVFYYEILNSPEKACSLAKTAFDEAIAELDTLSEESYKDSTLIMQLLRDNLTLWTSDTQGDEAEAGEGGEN
Mcl1-Bid inh – Mcl-1/Bid interaction inhibition; TR-FRET Mcl-1/Bid-Dy647 peptide binding, 1536-well; inhibition, % at 21.7 µM; 0.97% of 220,000 active; AID 1021;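 active = compounds that cut the binding signal by more than half at the single screening dose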;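 also: His-tagged Mcl-1 with europium anti-His antibody binding Bid BH3 peptide; 0% = Mcl-1 plus peptide wells and 100% = peptide-only wells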
Bim-Mcl-1 – disrupts Bim peptide binding to human Mcl-1 | Q07820 | Bead-based flow cytometry, Bim peptide-Mcl-1 binding | inhibition, % at 10 µM | 0.1% of 190,000 active | AID 1009; in the data active = inhibition above about 40%;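 also: 0% = no compound tracer wells and 100% = peptide blocker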
The depositor's hits bear a star; [ ] = dose if it differs, or a comment.

What do the screens show for `Cc1[nH]n(C(N)=S)c(=O)c1N=Nc1ccc(S(=O)(=O)N2CCCCCC2)cc1`?
Mcl1-Noxa inh: -26.5; p47phox inh: -23.5; 14-3-3 Bad inh: -20.9; Mcl1-Bid inh: -258.1; Bim-Mcl-1: 51.0*

What do the screens show for `Cc1ccc(S(=O)(=O)N(CC(=O)N/N=C/c2cccc(Cl)c2)c2cccc3cccnc23)cc1`?
Mcl1-Noxa inh: -18.0; p47phox inh: -6.2; 14-3-3 Bad inh: 1.2; Mcl1-Bid inh: 86.2*; Bim-Mcl-1: -1.0

How did N#CC1=C(O)C(c2ccccc2)n2c1nc(=O)c1ccccc12 (stereo not drawn) do in these assays?
Mcl1-Noxa inh: 0.5; p47phox inh: -67.5; 14-3-3 Bad inh: 90.5*; Mcl1-Bid inh: 7.1; Bim-Mcl-1: 1.0

Results for Cn1c(CSc2nc3ccccc3s2)nnc1SCC(=O)NCc1cccnc1 ?
Mcl1-Noxa inh: -16.0; p47phox inh: 8.7; 14-3-3 Bad inh: -10.6; Mcl1-Bid inh: 94.3*; Bim-Mcl-1: 1.0

What do the screens show for `Cc1ccc(Nc2c(-c3ccc(C)o3)nc3cnccn23)cc1`?
Mcl1-Noxa inh: 51.1*; p47phox inh: -11.5; 14-3-3 Bad inh: -1.1; Mcl1-Bid inh: -7.8; Bim-Mcl-1: -2.0

What do the screens show for `CC1(c2ccc(Cl)cc2Cl)OCC(Cn2ccnc2)O1` (stereo not drawn)?
Mcl1-Noxa inh: 22.6; p47phox inh: -12.2; 14-3-3 Bad inh: 40.6; Mcl1-Bid inh: 80.4*; Bim-Mcl-1: 1.0

How did O=P(O)(O)c1ccccc1OCCOCCOc1ccccc1P(=O)(O)O do in these assays?
Mcl1-Noxa inh: 17.1; p47phox inh: -2.0; 14-3-3 Bad inh: 6.3; Mcl1-Bid inh: 24.5; Bim-Mcl-1: 0.0

Results for O=c1nc2s/c(=C\c3ccco3)c(=O)n2nc1Cc1ccc(F)cc1 ?
Mcl1-Noxa inh: 64.6*; p47phox inh: -17.1; 14-3-3 Bad inh: -5.1; Mcl1-Bid inh: -31.3; Bim-Mcl-1: -2.0

Results for CC(/C=C1\SC(=S)N(CCCC(=O)Nc2ccc(C(=O)O)cc2)C1=O)=C\c1ccccc1 ?
Mcl1-Noxa inh: 52.5*; p47phox inh: -77.4; 14-3-3 Bad inh: -1.3; Mcl1-Bid inh: -30.0; Bim-Mcl-1: 4.0

How did CCC(C)NCCCOc1c(C)cc(C)cc1Br (stereo not drawn) do in these assays?
Mcl1-Noxa inh: 118.9*; p47phox inh: -5.5; 14-3-3 Bad inh: 4.5; Mcl1-Bid inh: 26.0; Bim-Mcl-1: 0.0

What do the screens show for `COc1ccc(S(=O)(=O)/N=C2/C=CC(=O)C(C)=C2C)cc1`?
Mcl1-Noxa inh: 67.0*; p47phox inh: 2.7; 14-3-3 Bad inh: 14.7; Mcl1-Bid inh: -59.2; Bim-Mcl-1: 0.0

Results for O=C(Cc1ccc(Cl)cc1)NNC(=O)Nc1cccc2ccccc12 ?
Mcl1-Noxa inh: -8.6; p47phox inh: 59.8*; 14-3-3 Bad inh: 2.1; Mcl1-Bid inh: -38.3; Bim-Mcl-1: 0.0

What do the screens show for `O=C1COc2ccc(C(=O)/C=C/c3ccccc3)cc2N1`?
Mcl1-Noxa inh: 7.7; p47phox inh: -25.5; 14-3-3 Bad inh: -0.3; Mcl1-Bid inh: -5.3; Bim-Mcl-1: -5.0

Results for Cc1ccc(C(C)C)c(OCc2ccc(C(=O)N/N=C/c3ccc(O)cc3O)cc2)c1 ?
Mcl1-Noxa inh: 86.3*; p47phox inh: -17.3; 14-3-3 Bad inh: 12.2; Mcl1-Bid inh: 51.6*; Bim-Mcl-1: 2.0

What do the screens show for `COc1ccccc1NC(=O)CSc1nnc(CCNC(=O)c2ccc(C)cc2)n1C`?
Mcl1-Noxa inh: -9.8; p47phox inh: -0.1; 14-3-3 Bad inh: -5.6; Mcl1-Bid inh: -57.2; Bim-Mcl-1: 0.0

What do the screens show for `C/C(=N\NC(=O)CCc1ccc(S(=O)(=O)N2CCOCC2)cc1)c1ccccc1Cl`?
Mcl1-Noxa inh: 17.6; p47phox inh: 0.4; 14-3-3 Bad inh: -9.6; Mcl1-Bid inh: -13.3; Bim-Mcl-1: 0.0

How did COc1ccc(C2C(C#N)=C(N)OC3=C2C(=O)CCC3)cc1Cn1cc([N+](=O)[O-])cn1 (stereo not drawn) do in these assays?
Mcl1-Noxa inh: 3.6; p47phox inh: 7.5; 14-3-3 Bad inh: 1.3; Mcl1-Bid inh: -16.8; Bim-Mcl-1: 7.0

Results for CN1CCN(NC(=O)c2ccc(Cl)s2)CC1 ?
Mcl1-Noxa inh: 11.3; p47phox inh: -1.0; 14-3-3 Bad inh: -5.8; Mcl1-Bid inh: -41.7; Bim-Mcl-1: 0.0

How did Cc1ccc(-c2n[nH]c(=S)n2/N=C/C=C\c2ccccc2[N+](=O)[O-])cc1 do in these assays?
Mcl1-Noxa inh: -14.7; p47phox inh: -50.4; 14-3-3 Bad inh: 39.4; Mcl1-Bid inh: -26.8; Bim-Mcl-1: -2.0

What do the screens show for `Cc1nc(N2CCOCC2)c2oc3ccccc3c2n1`?
Mcl1-Noxa inh: 9.4; p47phox inh: -6.3; 14-3-3 Bad inh: 4.6; Mcl1-Bid inh: -1.0; Bim-Mcl-1: -3.0

How did COc1cc(C2NC(=S)NC(C)=C2C(=O)Nc2cc(C)cc(C)c2)ccc1O (stereo not drawn) do in these assays?
Mcl1-Noxa inh: 1.8; p47phox inh: -0.5; 14-3-3 Bad inh: -2.2; Mcl1-Bid inh: -151.5

How did CCOC(=O)c1c(C)n(C)c2ccc(OCC(O)CN3CCN(C)CC3)cc12 (stereo not drawn) do in these assays?
Mcl1-Noxa inh: 34.3; p47phox inh: -0.1; 14-3-3 Bad inh: 12.1; Mcl1-Bid inh: 30.1; Bim-Mcl-1: -5.0

Results for CC(CCc1ccccc1)NCc1ccncc1 (stereo not drawn) ?
Mcl1-Noxa inh: 34.4; p47phox inh: -9.3; 14-3-3 Bad inh: 89.6*; Mcl1-Bid inh: -6.2; Bim-Mcl-1: 0.0

Results for O=C(O)/C=C/C(=O)Nc1ccc(Oc2ccc(NC(=O)/C=C/C(=O)O)cc2)cc1 ?
Mcl1-Noxa inh: 65.8*; p47phox inh: -6.9; 14-3-3 Bad inh: 11.4; Mcl1-Bid inh: -21.0; Bim-Mcl-1: 0.0

How did CCOC(=O)C1(C(=O)OCC)C(c2ccccc2)CC(O)N1C(C)=O (stereo not drawn) do in these assays?
Mcl1-Noxa inh: -7.5; p47phox inh: -12.7; 14-3-3 Bad inh: 91.7*; Mcl1-Bid inh: -17.3; Bim-Mcl-1: -3.0

What do the screens show for `Cc1ccc(/C=c2\sc3nc(-c4ccco4)nn3c2=O)o1`?
Mcl1-Noxa inh: 77.1*; p47phox inh: -79.0; 14-3-3 Bad inh: 0.6; Mcl1-Bid inh: 25.4; Bim-Mcl-1: 5.0

Results for O=C1c2ccccc2C(=O)N1/N=C/c1ccc(O)c(O)c1 ?
Mcl1-Noxa inh: 71.6*; p47phox inh: -12.5; 14-3-3 Bad inh: -4.9; Mcl1-Bid inh: -65.8; Bim-Mcl-1: -2.0

What do the screens show for `Cc1ccc(NS(=O)(=O)c2cc([N+](=O)[O-])ccc2NNC(=S)Nc2cccc(Cl)c2)c(C)c1`?
Mcl1-Noxa inh: 87.7*; p47phox inh: -47.8; 14-3-3 Bad inh: -3.0; Mcl1-Bid inh: 45.6; Bim-Mcl-1: 0.0

What do the screens show for `Cc1cccnc1Nc1nc(-c2ccc(O)c(O)c2)cs1`?
Mcl1-Noxa inh: 68.8*; p47phox inh: 4.3; 14-3-3 Bad inh: 2.1; Mcl1-Bid inh: -9.9; Bim-Mcl-1: -9.0

What do the screens show for `O=C(NNC(=O)c1ccccc1Cl)c1ccccc1Cl`?
Mcl1-Noxa inh: -14.6; p47phox inh: -9.8; 14-3-3 Bad inh: -7.4; Mcl1-Bid inh: 95.4*
